103 compounds from PubChem BioAssay AID651812 (National Center for Advancing Translational Sciences (NCATS), 2012) can be followed below.

Among all 2,100 compounds or so, about 650 (31%) were called active. Roughly 16% stayed inconclusive and do not appear here. Calls come from the whole dose curve; as a rule, active = well fitted inhibition curve with a large enough effect; inconclusive = small, poorly fitted or top-dose-only effect; inactive = flat fitted curve, though single readings scatter. This is one part of the list. A call without a number means that no potency is given here.
Potency is the fitted concentration of half-maximal effect.

The nature of this test: qHTS for inhibitors of Vif-A3G interactions: Cherry picks. Note: nearly all actives have a fitted effect of over 80% in size. Particulars: HeLa A3G-eYFP + Vif (tagged APOBEC3G with the HIV-1 protein that degrades it), 24 h; Potency: eYFP fluorescence increase; series mostly up to 36.9 µM. The method, boiled down:
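Cherry-picked compounds tested at several concentrations on A3G-eYFP/Vif HeLa cells for 24 hours; loss of Vif-driven degradation read as eYFP fluorescence by cytometric plate imaging, 488 nm excitation, 500-530 nm emission.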
As for `COc1cccc(Cn2c3ccc(NC(=O)CCc4ccc(F)cc4)cc3c(=O)n2C)c1`, the Potency entry is “inactive”. Consider `CCn1c2ccccc2c2cc(NC(=O)CNCc3ccccc3OC)ccc21`, for which the Potency entry is “inactive”. As for `COc1ccc(Nc2nc(C)nc3sc4c(c23)CCC4)cc1O`, the Potency result was “inactive”. As to `COc1cccc(C(=O)Nc2ncc3c(n2)CC(c2ccc(OC)cc2OC)CC3=O)c1` (stereo not drawn), the Potency entry was “inactive”. For `Cc1c(C(=O)N/N=C/C(C)C)[nH]c2c([N+](=O)[O-])cccc12`, the Potency result is “inactive”.

Take `CCOC(=O)c1[nH]c(C)c(C(=O)Nc2ccccc2F)c1C`: the Potency result was “inactive”. As to `COc1ccc(NC(=O)CN2C(=O)C3(SCC(=O)N3c3ccccc3)c3ccccc32)cc1Cl` (stereo not drawn), the Potency entry was “inactive”. Consider `COc1ccc(NC(=O)C2(C)Cc3c(-c4cccc(C(N)=O)c4)ccnc3O2)cc1` (stereo not drawn), for which the Potency result was “inactive”. To `COc1ccc(-c2ccc3c(c2)S(=O)(=O)c2cccc(C(=O)NCc4cccc(OC(F)(F)F)c4)c2C3=O)cc1OC` belongs 10.3 µM (active); to `COC1=C/C(=C/c2c(N)n3nc(-c4ccc(C)cc4)sc3nc2=O)C=CC1=O`, 14.6 µM (active). To `Nc1c(N(CCC2=CCCCC2)C(=O)c2ccc([N+](=O)[O-])o2)c(=O)[nH]c(=O)n1Cc1ccccc1` belongs 18.4 µM (active). With `CC(=O)Nc1ccc(-c2ccnc3c2CC(C(=O)NCc2cccc(Cl)c2)O3)cc1` (stereo not drawn), the Potency entry was “inactive”. As to `Cc1ccc(C2=NN(C(=O)c3cccs3)C(c3ccccc3O)C2)cc1` (stereo not drawn), the Potency result was “inactive”. To `CCOCCC(=O)Nc1ccc2c(c1)c(=O)n(C)n2C/C=C/c1ccccc1` belongs “inactive”. As to `COc1ccc(NCc2cc3cc4c(cc3n(CC(=O)Nc3cc(C)ccc3C)c2=O)OCCO4)cc1`, the Potency is 2.31 µM (active). To `N#C/C(=C/c1ccc(N2CCOCC2)o1)C(=O)NC1CCCCC1` belongs 18.4 µM (active); to `CCN(CC)c1ccc(/C=C/c2ccnc3ccccc23)cc1`, 23.1 µM (active); to `Cc1noc(C)c1CSc1nc2ccccc2c(=O)n1-c1ccccc1`, “inactive”. As for `Cc1cc(C)c2nccc(/C=C/c3ccc(N(C)C)cc3)c2c1`, the Potency was 16.4 µM (active). In the case of `Cc1ccc(/C=C/c2ccc(N(C)C)cc2)[n+](C)c1`, the Potency was 14 µM (active). Turning to `CCn1ncc(/C=N\NC(=O)c2csc3ccccc23)c1C`, the Potency entry is “inactive”. Regarding `CCC(C)Sc1ccc(-c2nc3cc(C)ccn3c2NC2CCCCC2)cc1` (stereo not drawn), the Potency entry was “inactive”.

Turning to `Cc1cc(C)cc(NC(=O)/C=C/c2ccc([N+](=O)[O-])s2)c1`, the Potency is 23.1 µM (active). As for `C=CCN1C(=O)/C(=C2/Sc3ccc(OC)cc3N2CC)SC1=S`, the Potency was 14.6 µM (active).

Turning to `CC(=O)c1ccc2cccc3c2c1N=CN3C`, the Potency is 15.8 µM (active). `CCOc1cc(/C=C2/SC(=S)N(CC3CCCO3)C2=O)ccc1O` (stereo not drawn): the Potency was 20.6 µM (active). For the compound `C/C(=N\NC(N)=S)C12CC3CC(CC(C3)C1)C2`, the Potency result is “inactive”. Regarding `CSc1ccc(C2NC(=O)c3ccccc3N2)cc1` (stereo not drawn), the Potency entry was “inactive”. Then `N#CC1=C(N)Oc2ccc3ccccc3c2C1c1cccnc1` (stereo not drawn), with “inactive”. On to `Cc1cc2cc(C#N)c(SCC(=O)Nc3nonc3C)nc2cc1C`, for which the Potency was 14.6 µM (active). Regarding `COc1ccc(COc2cc(-c3cccc(OC)c3)nc3ccc(NC(=O)c4ccc(OC)cc4)cc23)cc1`, the Potency entry is “inactive”. Regarding `CCCOc1cc(N(CC)CC)ccc1/C=C(/C#N)c1nc2ccc(C)cc2[nH]1`, the Potency was 18.4 µM (active). For the compound `CCOc1ccc(C(=O)C(CCC(CN(C)C)C(=O)c2ccc(OCC)cc2)CN(C)C)cc1` (stereo not drawn), the Potency result was “inactive”. Take `Cc1cc(NC(=O)c2ccco2)cc(-c2nc3cc(Cl)ccc3o2)c1O`: the Potency is 18.4 µM (active). For the compound `N#C/C(=C\c1ccc(Cl)cc1)c1nc2ncccc2[nH]1`, the Potency entry was “inactive”. With `Cc1ccc(C(=O)c2cc([N+](=O)[O-])ccc2N2CCOCC2)cc1C`, the Potency result was “inactive”.

Turning to `O=[N+]([O-])c1ccc(N/N=C\c2cccn2-c2ccccc2)nc1`, the Potency entry is “inactive”. For the compound `CCc1ccc(N=Nc2ccc(O)c3[nH]cnc23)cc1`, the Potency was 13 µM (active). In the case of `CN(C)c1ccc(/C=C(\C#N)c2nc3ccccc3c(=O)[nH]2)cc1`, the Potency is 0.58 µM (active). For the compound `O=c1c(O)c(-c2cccs2)oc2ccccc12`, the Potency is 2.59 µM (active). To `Cc1cc(C)nc(Nc2nc(C(N)Cc3ccccc3)cs2)n1` (stereo not drawn) belongs “inactive”; to `CC(=O)Nc1cccc(-c2ccnc3c2CC(C(=O)Nc2cccc(N(C)C)c2)O3)c1` (stereo not drawn), “inactive”. To `CSc1nc2ccccc2cc1/C=C(\C#N)c1cccc(C)c1` belongs “inactive”; to `CCS(=O)(=O)N1N=C(c2cccc(NS(C)(=O)=O)c2)CC1c1ccc(C)cc1` (stereo not drawn), 18.4 µM (active). For `COc1cc(N(C)C)c(OC)cc1/C=C/c1ccnc2ccccc12`, the Potency was 20.6 µM (active). For `Cc1cc(N/N=C/c2ccc(O)cc2O)nc(-n2nc(C)cc2C)n1`, the Potency result was “inactive”. As to `Cc1cc(C)c2nc(SCC(=O)N3CC(=O)Nc4ccccc43)c(C#N)cc2c1`, the Potency was 12.5 µM (active). Then `Cc1ccc2nc3c(cc(S(=O)(=O)c4ccccc4)c(=N)n3Cc3ccco3)c(=O)n2c1`, with 29.1 µM (active); and `CCN(CC)c1ccc(/C=C/c2cccc[n+]2C)c(OC)c1`, with 17.7 µM (active). With `Cn1cccc1/C=C1\SC(=Nc2cccc(O)c2)NC1=O`, the Potency entry is “inactive”. In the case of `O=C1NC(=Nc2ccc(O)cc2)S/C1=C/c1ccco1`, the Potency result was “inactive”.

As to `CC(=O)Oc1ccc(N2C(=O)c3cccc4c([N+](=O)[O-])ccc(c34)C2=O)cc1`, the Potency was 1.46 µM (active). As to `c1cncc(-c2nc(NCc3cccs3)c3ccccc3n2)c1`, the Potency result was “inactive”. Regarding `O=C1NC(c2ccc(Br)cc2)Nc2ccccc21` (stereo not drawn), the Potency entry was “inactive”.

On to `CC(CC(=O)Nc1ccc2c(c1)c(=O)n(C)n2Cc1ccc(F)cc1)c1ccccc1` (stereo not drawn), for which the Potency entry was “inactive”. As for `Nc1ccccc1C=C1Cc2ccccc2C1=O`, the Potency is 16.4 µM (active). With `CC1(C)CC(=O)C(C=Nc2cc(C(=O)c3ccccc3)ccc2N)=C(O)C1`, the Potency was 20.6 µM (active). On to `C=CCN1C(=O)c2ccc(C(=O)N(CC(C)C)c3c(N)n(CCCC)c(=O)[nH]c3=O)cc2C1=O`, for which the Potency entry was “inactive”. With `O=C(O)c1ccccc1/C=N/Nc1ccc(S(=O)(=O)N2CCOCC2)cc1[N+](=O)[O-]`, the Potency result was “inactive”.

For `CN(C)c1ccc2ccc3cccc4ccc1c2c34`, the Potency was 14.6 µM (active). Regarding `O=C(c1[nH]c(C(F)(F)F)nc1-c1ccccc1)N1CCN(c2cccc(C(F)(F)F)n2)CC1`, the Potency entry was “inactive”.

With `CN1C/C(=C/c2cccnc2)C(=O)/C(=C/c2cccnc2)C1`, the Potency result was “inactive”.

As for `CC(=O)c1cc(NC(=O)c2ccc(Cl)cc2)c(=O)oc1/C=C/N(C)C`, the Potency was 11.2 µM (active). To `N#Cc1c(-c2ccccc2F)cc(C2CC2)nc1SCC(=O)c1cccs1` belongs 17.7 µM (active); to `Clc1ccccc1Cn1c(/C=C/c2ccco2)nc2ccccc21`, “inactive”. To `COc1cc(/C=C2\SC(=S)N(Nc3ncc(C(F)(F)F)cc3Cl)C2=O)ccc1O` belongs 18.4 µM (active); to `COc1cc2c(cc1OC)CN(C(=O)c1cc(=O)c3ccccc3o1)CC2`, “inactive”.

For the compound `COc1ccc(OC)c(Nc2nc(-c3ccncc3)nc3ccccc23)c1`, the Potency result is “inactive”. `CCN(CCCN(C)C)c1ccc(/C=C/c2ccnc3ccccc23)cc1`: the Potency is 18.4 µM (active). Then `COC(=O)C1C2CC3c4[nH]c5cc(OC)ccc5c4CCN3CC2CC(OC(=O)CC(C)=O)C1OC` (stereo not drawn), with 18.4 µM (active). In the case of `CC[N+](C)(C)c1ccc(/C=C/c2ccncc2)cc1`, the Potency is 20.6 µM (active). To `CCN(CC)c1nc2ccccc2nc1C(C#N)C(=O)NCCc1ccccc1` (stereo not drawn) belongs 3.66 µM (active); to `COc1ccc(NC(=O)c2cc(-c3ccccc3OC)on2)cc1`, “inactive”; to `O=C(OCc1ccccc1)c1ccc(NCc2cc(O)ccc2O)cc1`, “inactive”. Consider `COc1ccccc1C1=NOC(COc2ccc3c(C)cc(=O)oc3c2)C1` (stereo not drawn), for which the Potency entry is “inactive”. Regarding `N#CC1=C(N)Oc2cc(N)ccc2C1c1ccccc1F` (stereo not drawn), the Potency result was “inactive”.

Turning to `N#Cc1ccc(/C=C\c2nccc3c2[nH]c2ccccc23)cc1`, the Potency is 14 µM (active).

In the case of `COC(=O)c1sc(N)c(C(=O)OC)c1COC(=O)c1c(C)noc1C`, the Potency result was “inactive”. In the case of `Nc1c(C(=O)c2ccccc2)sc2nsc(SCCN3CCOCC3)c12`, the Potency is 16.4 µM (active).

As to `Cc1[nH]c2ccccc2c1/C=C/c1ccc2ccccc2n1`, the Potency is 18.4 µM (active). Regarding `Cc1ccc(N2C(=O)[C@@H]3[C@H](C2=O)[C@H]2C=C(C(=O)c4ccccc4)C=CN2[C@@H]3C(=O)c2ccc(Cl)cc2)cc1`, the Potency entry was “inactive”. As for `Cc1cc(C)c2cc3c(N)c(C(=O)Nc4c(C)[nH]c(=O)[nH]c4=O)sc3nc2c1`, the Potency was 18.4 µM (active).

`O=C(C[n+]1cccc2cccc(O)c21)c1ccc2ccccc2c1`: the Potency entry is “inactive”.

Consider `CC(NC(=O)c1ccc(Nc2nc3ccccc3n3nnnc23)cc1)c1ccccc1` (stereo not drawn), for which the Potency is 18.4 µM (active). Then `CCOc1ccc(Br)cc1C1C(C(=O)OC)=C(N)Oc2cc(N(C)C)ccc21` (stereo not drawn), with “inactive”; and `O=C1/C(=C/c2ccc(N3CCCC3)cc2)NC(=S)N1C1CC1`, with 3.66 µM (active); and `Cc1cc(/C=C2\SC(=S)N(C)C2=O)c(C)n1-c1ccccc1O`, with 23.1 µM (active).

On to `CCN(C)c1ccc(/C=N\n2nnnc2N)cc1`, for which the Potency result was “inactive”. In the case of `CCOC(=O)Nc1ccc2c3c(cccc13)-c1ccccc1-2`, the Potency entry was “inactive”. In the case of `CC1(C(=O)NCc2ccccc2)Cc2c(-c3ccc(C(N)=O)cc3)ccnc2O1` (stereo not drawn), the Potency entry is “inactive”.

As for `O=C(NCc1ccccc1)C1Cc2c(-c3cccc(F)c3)ccnc2O1` (stereo not drawn), the Potency entry was “inactive”. As for `O=C(Cc1n[nH]c(=O)c2ccccc12)OCC(=O)c1ccc2c(c1)OCCO2`, the Potency entry is “inactive”. On to `CC(=O)c1cccc(-c2ccnc3c2CC(C(=O)Nc2cccc(NS(C)(=O)=O)c2)O3)c1` (stereo not drawn), for which the Potency entry was “inactive”. `Cc1coc(NC(=O)CSc2nc(-c3ccncc3)cc(C(F)(F)F)c2C#N)n1`: the Potency was 14.6 µM (active). Consider `O=C1CCCN1c1ccc(S(=O)(=O)Nc2ccc3c(c2)OCCO3)cc1`, for which the Potency entry is “inactive”. `Cc1ccc(CNC(=O)C2CC(c3cc(C(F)(F)F)cc(C(F)(F)F)c3)=NO2)o1` (stereo not drawn): the Potency entry is “inactive”.

In the case of `Cc1ccccc1/C=C\c1nc2ccccc2c(=O)[nH]1`, the Potency result is “inactive”. Then `Cc1ccccc1C1CC(c2cccs2)=NN1S(C)(=O)=O` (stereo not drawn), with “inactive”; and `CCCCN(C)CC(O)Cn1cc(/C=C/C(=O)c2cccs2)c2ccccc21` (stereo not drawn), with 20.6 µM (active).

With `COc1ccc(C)c(Cn2c(-c3nonc3N)nc3ccccc32)c1`, the Potency entry was “inactive”.

For the compound `Clc1ccc2c(c1)C(C1=NCCN1)c1ccccc1CS2` (stereo not drawn), the Potency entry is “inactive”. With `C=C(C)CNC(=S)N/N=C1\CCCCc2ccccc21`, the Potency result was “inactive”. Then `Cn1c(=O)c2cc(NC(=O)NCc3ccccc3)ccc2n1C/C=C/c1ccccc1`, with “inactive”.
